From PubChem
GLP1R inv ag: inverse agonists of human GLP-1 receptor | Potency, µM (highest dose often 38.3 µM), without a hit: top-dose activity change, negative = inhibition, actives largely listed as inhibitors | 1.6% of 410,000 active | HEK293 GLP-1R CRE-luciferase, luminescence, 24 h; GLP-1R form is constitutively active; also: % is scaled to controls: 0 for no effect and ±100 for the full control effect; nearly all actives have a fitted effect of over 55% in size
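Cells are plated, allowed 12 hours at 37 deg C, then treated with compounds for 24 hr before luciferase detection reagent is added and luminescence is read after 12 min at room temperature. The HEK293 line carries constitutively active GLP-1R with a cAMP-responsive reporter.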
Gal4-VP16 FLuc: inhibits Gal4-VP16 luciferase reporter, ROR gamma counter-screen; Drosophila S2 Gal4-VP16 UAS-luciferase, luminescence, 20 h; 3.5% of 310,000 active; AID 2546; Potency, µM (top dose mostly 53.6 µM), for inactives: top-dose activity, negative = inhibition, hits mostly inhibitors;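 also: Gal4-VP16 expression switched on by copper sulfate through the metallothionein promoter; % is scaled to controls: 0 for no effect and ±100 for the full control effect; nearly all actives have a fitted effect of over 50% in size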
HEK293 tox: cytotoxic in the GLP-1 receptor inverse agonist counter-screen; HEK293 cAMP-luciferase reporter cells, luminescence, 24 h; Potency, µM (series often up to 38.3 µM), inactives show top-dose activity change, negative = inhibition, usual class: inhibitors; 0.13% of 410,000 active; AID 624418;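 also: loss of luciferase light is scored as toxicity; % is scaled to controls: 0 for no effect and ±100 for the full control effect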
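Quantitative HTS format, 1536 wells, 200 cells/uL seeded. Compounds: 23 nL, 24 h, 37 °C. Detection: luciferase reagent, luminescence at 12 min RT; decreased signal taken as cytotoxic.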
RORg inh: blocks mouse ROR gamma transcriptional activity | P51450 | Drosophila S2 Gal4-RORgamma UAS-luciferase reporter, 20 h | Potency, µM (top dose mostly 53.6 µM), for the others: top-dose activity change, negative = inhibition, actives largely listed as inhibitors | 5.4% of 310,000 active | AID 2551; also: % is scaled to controls: 0 for no effect and ±100 for the full control effect; nearly all actives have a fitted effect of over 60% in size
Target sequence (P51450 whole entry, looked up, the tested form may be a part): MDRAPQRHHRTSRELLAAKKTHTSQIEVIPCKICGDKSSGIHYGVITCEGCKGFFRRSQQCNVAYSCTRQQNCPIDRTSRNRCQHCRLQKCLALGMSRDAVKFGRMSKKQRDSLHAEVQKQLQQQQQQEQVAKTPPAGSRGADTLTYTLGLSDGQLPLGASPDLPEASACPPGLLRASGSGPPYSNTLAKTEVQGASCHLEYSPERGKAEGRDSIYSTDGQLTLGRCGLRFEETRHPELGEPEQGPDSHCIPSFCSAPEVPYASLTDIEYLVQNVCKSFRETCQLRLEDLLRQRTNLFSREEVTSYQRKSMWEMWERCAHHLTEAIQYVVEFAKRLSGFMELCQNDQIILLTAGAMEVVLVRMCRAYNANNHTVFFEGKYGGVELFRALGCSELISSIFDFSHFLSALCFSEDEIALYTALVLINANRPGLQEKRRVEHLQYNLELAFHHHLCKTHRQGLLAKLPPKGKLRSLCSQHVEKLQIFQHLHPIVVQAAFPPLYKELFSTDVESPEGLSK
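Schneider cells (Drosophila), stable Gal4 DBD–ROR gamma + UAS-luc; 1 hr cmpd preincubation; Cu2+ induction 700 uM final; 20 hr ambient; luminescence.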
GLP-1R agonist: activates the human GLP-1 receptor | HEK293 GLP-1R CRE-luciferase, luminescence, 4-6 h; cells express a hypersensitive GLP-1R form | Potency, µM (doses to about 45.6 µM), inactives show top-dose activation, actives largely listed as activators | 0.007% of 380,000 active | AID 624172; also: % of control where 0% means no effect
* marks the source's active call; other numbers are inactive results; ? = inconclusive; nt = no result shown; [ ] = dose if it differs, or a comment. Only some compounds are listed: those with a hit (about 5.9% of all), similar ones and a draw of the others. Calls follow the shape of the dose curve; as a rule, active = well fitted curve in the direction sought with a large enough effect; inconclusive = small, poorly fitted or top-dose-only effect, or another doubt; inactive = no such curve, though single readings can be large; an effect the other way counts as inactive or inconclusive. Potency is read from the fitted curve at half-maximal effect.

SMILES | GLP1R inv ag | Gal4-VP16 FLuc | HEK293 tox | RORg inh | GLP-1R agonist
NNC(=S)Nc1ccc(Cl)cc1 | -6%[0.307 µM] | ? | -1%[0.307 µM] | 11µM* | 2%
CCC(NC(=O)Nc1cc(Cl)ccc1OC)c1c(-n2cccc2)sc2c1CCN(C)C2 (centres undefined) | ? | nt | -7% | nt | nt
C#CCC(Cc1cnc2nc(N)nc(N)c2n1)c1ccc(C(=O)N[C@@H](CCC(=O)O)C(=O)O)cc1 (some centres undefined) | nt | nt | nt | nt | 6%
O=C(Cc1c[nH]c2ccccc12)OCC(=O)c1ccccc1 | 13µM* | 0% | 1% | 10% | 2%
CC(C)(C)C(=O)NC(=S)N1CCOCC1 | 40% | -11% | 0% | -24% | 0%
COc1ccccc1CNc1cc(-c2cccc(C#N)c2)ncn1 | nt | 8% | nt | 1% | nt
O=C(NN=C(Cc1ccccc1)Cc1ccccc1)c1ccccc1O | -23% | ? | -11% | 3.5µM* | 8%
COc1ccc(N2CCN(C(=O)C(C)n3nc(C)c4sc5ccccc5c4c3=O)CC2)cc1 (centres undefined) | 4% | nt | -9% | nt | nt
O=C(CCl)Nc1ccc(S(=O)(=O)NC2=NCCCCC2)cc1 | ? | nt | ? | nt | -2%
C=CCN(CC=C)C(=S)NC(=O)c1ccc(-c2ccccc2)cc1 | ? | 1µM* | ? | 0.5µM* | -11%
O=c1c2ccc(Cl)cc2nc(-c2ccc([N+](=O)[O-])cc2)n1O | ? | 18µM* | -10% | 8.9µM* | 3%
O=C(Nc1ccc(N2CCOCC2)nc1N1CCOCC1)c1cccc(C(F)(F)F)c1 | 6% | 9% | -5% | 25% | 0%
COc1cnc(-c2ccccc2)nc1Oc1cccc(C)c1C | 11µM* | -1% | 17% | 39% | 5%
CCN(CC)S(=O)(=O)c1cccc(-c2n[nH]c(=S)n2Cc2ccccc2)c1 | -7% | -2% | -11% | ? | -1%
O=C(CN(C(=O)c1ccccc1Cl)C1CCCCC1)Nc1ccc(Cl)c([N+](=O)[O-])c1 | 4µM* | 4% | -18% | ? | -14%
S=C(Nc1cc(Cl)cc(Cl)c1)N1CCN(c2ccccn2)CC1 | -27% | -22% | -20% | 11µM* | -5%
Cc1nc2ccccc2n1C1CC(=O)N(Cc2ccccc2)C1=O (centres undefined) | 38% | 6.3µM* | 2% | -29% | 4%
O=C(N/N=C/c1ccc(F)cc1)c1ccncc1 | 0% | -4% | 2% | -3% | -8%
O=C(NCc1cccc(Cl)c1)c1cc(COc2ccc3ncccc3c2)on1 | 10µM* | 10µM* | -5% | -71% | 12%
N#Cc1ccc(OCC(=O)N/N=C2/CC(c3ccccc3)Oc3ccccc32)cc1 (centres undefined) | -25% | 11µM* | -31% | 11µM* | 2%
CCCCn1c2ccc(F)cc2c2nnc(SCCN(CC)CC)nc21 | 21% | nt | 2% | nt | 8%
C=CCNc1nc2c(c(=O)n(C)c(=O)n2C)n1CCCCCC | -6% | 5µM* | 5% | ? | 6%
Cc1ccc(S(=O)(=O)N2CCN(C)CC2)cc1C | 6% | nt | 5% | nt | -2%
CCOc1cc(C(=O)NC(=S)Nc2cccnc2)cc(OCC)c1OCC | ? | ? | ? | 13µM* | 0%
Cc1ccc(C)c2sc(NC(=O)c3ccc(S(=O)(=O)N4CCC(C)CC4)cc3)nc12 | -21% | nt | -2% | nt | -4%
SMILES | GLP1R inv ag | Gal4-VP16 FLuc | HEK293 tox | RORg inh | GLP-1R agonist
CC(=O)Oc1cccc(C)c1 | nt | -7% | nt | -1% | -4%
Cc1ccc2c(c1)N(C(=O)N1CCC(C(=O)NC3CCCCCC3)CC1)CC(C)O2 (centres undefined) | 7% | nt | 5% | nt | nt
COCCn1c(=O)c(-c2cc(F)cc(F)c2)nc2cnc(OC)nc21 | nt | -7% | nt | 7% | nt
c1ccc(CNCCC(Cc2ccccc2)c2ccco2)cc1 (centres undefined) | 8.9µM* | 0% | ? | -4% | -6%
CN1CCN(c2nc(C#N)cc(-c3ccccc3)n2)CC1 | 13µM* | -19% | -13% | -5% | 0%
Cc1c(Cl)cccc1NC(=S)N(Cc1cccnc1)Cc1ccccc1Cl | 11µM* | ? | -25% | 11µM* | 10%
